Compound activity from PubChem BioAssay.
TMEM16A inh = blocks the mouse calcium-activated chloride channel TMEM16A | Q8BHY3 | HEK293 TMEM16A/YFP iodide influx fluorescence, ionomycin | normalized B-score (activity score, 25-100; higher = stronger inhibition) at 10 µM | 310,000 tested, 1.2% active | AID 588511;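 active means ratio plate-corrected score three or more library SD toward inhibition, starting fluorescence score within five deviations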;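 further: score derived from kinetic fluorescence span divided by baseline fluorescence per well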
Target sequence (Q8BHY3 whole entry, looked up): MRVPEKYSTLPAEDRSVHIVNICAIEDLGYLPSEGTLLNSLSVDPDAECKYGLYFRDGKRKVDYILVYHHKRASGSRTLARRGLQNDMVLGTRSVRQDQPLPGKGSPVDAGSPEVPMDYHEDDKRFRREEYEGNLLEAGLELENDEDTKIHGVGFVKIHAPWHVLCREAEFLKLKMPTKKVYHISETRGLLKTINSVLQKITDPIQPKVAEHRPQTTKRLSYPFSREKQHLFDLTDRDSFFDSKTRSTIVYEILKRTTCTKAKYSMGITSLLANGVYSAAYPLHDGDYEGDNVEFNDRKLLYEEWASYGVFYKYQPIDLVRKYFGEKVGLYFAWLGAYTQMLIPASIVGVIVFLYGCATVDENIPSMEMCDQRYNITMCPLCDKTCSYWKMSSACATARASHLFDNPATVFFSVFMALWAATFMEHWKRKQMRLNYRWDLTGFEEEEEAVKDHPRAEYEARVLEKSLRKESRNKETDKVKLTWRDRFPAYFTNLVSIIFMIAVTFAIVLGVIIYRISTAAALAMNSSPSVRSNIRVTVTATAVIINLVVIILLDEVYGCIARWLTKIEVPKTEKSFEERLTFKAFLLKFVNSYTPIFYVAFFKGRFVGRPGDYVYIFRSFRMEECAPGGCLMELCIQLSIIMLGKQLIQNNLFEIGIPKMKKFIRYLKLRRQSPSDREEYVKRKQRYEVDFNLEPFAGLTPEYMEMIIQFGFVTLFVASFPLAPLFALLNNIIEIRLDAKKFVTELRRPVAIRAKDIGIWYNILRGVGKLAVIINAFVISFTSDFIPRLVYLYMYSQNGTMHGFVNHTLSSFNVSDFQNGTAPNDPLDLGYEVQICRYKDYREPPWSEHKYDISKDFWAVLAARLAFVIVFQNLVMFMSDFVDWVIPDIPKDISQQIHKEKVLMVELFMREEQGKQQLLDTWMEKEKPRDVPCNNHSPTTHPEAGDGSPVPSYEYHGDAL
CHT block = inhibitors of human choline transporter CHT | CHT-expressing cells, membrane potential dye, choline response; active compounds read low | Q9GZV3 | B-score at 10 µM | 310,000 tested, 0.86% active;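 active means B-score over 3 SD under the library average, and starting fluorescence ratio not unusually high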;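 further: choline stimulus applied at its EC90 after an EC20 pre-addition; B-score computed on integrated fluorescence ratio after choline addition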
CHT PAM = human CHT allosteric activation | Q9GZV3 | 310,000 tested, 0.49% active | AID 488977 | B-score at 10 µM | CHT-expressing cells, membrane potential dye, choline EC20; active compounds read high; LV-AA mutant CHT in HEK293 cells;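 active means initial fluorescence not abnormally high and integrated response B-score, plate-corrected, over 3 SD above library mean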
TMEM16A act = mouse TMEM16A channel activation, primary screen. 340,000 tested, 0.3% active. HEK293 TMEM16A/YFP-H148Q/I152L, iodide quench fluorescence; active compounds read low. Q8BHY3. B-score at 10 µM;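 active means fluorescence-ratio B-score plate-corrected deviation score at least 3 library SD below zero, with starting fluorescence score within 5 deviations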;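 further: channel opened by trigger with iodide after compound preincubation; score built on the fluorescence ratio of max minus min over baseline; more negative score means more quench and so TMEM16A activation or potentiation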
Each line names hits and unclear results; the compound was inactive in the other large screens. In the library only some 2.3% were active in any assay of this set; here they are far more common.

C#CCOCCOCCOCCNc1nc(N2CCOCC2)nc(N2CCN(C(=O)CCCCCCCCCCNC(=O)[C@H]([C@@H](C)CC)n3cc(CCCCN=C(N)N)nn3)CC2)n1	none
Cc1ccc(S(=O)(=O)N2[C@@H](c3ccccc3F)C(C(=O)O)=CC[C@H]2c2ccc(Cl)c(Cl)c2)cc1	TMEM16A inh 100
CC1CCN(Cc2c(C(=O)N/N=C/c3ccc(C(C)C)cc3)nnn2-c2nonc2N)CC1	CHT PAM 6.4
O=C1CC(c2ccccc2)(c2ccccc2)c2ccccc21	none (no result: TMEM16A inh, CHT block, CHT PAM)
c1ccc(OCCSc2nnnn2C2CCCCC2)cc1	none
CCOC(=O)c1ccc(NC(=O)c2ccccc2[N+](=O)[O-])cc1	none
Cc1ccc2ncnc(NCCC(=O)O)c2c1	none
O=C(Nc1ccccc1C(=O)N1CCN(c2cccc(Cl)c2)CC1)C1=CSCCO1	TMEM16A act -28.1
O=C(c1cccc(C(=O)N2CCN(Cc3ccccc3)CC2)c1)N1CCN(Cc2ccccc2)CC1	TMEM16A inh 25
COc1cccc(OC)c1C(=O)NNC(=O)c1cccc(COc2ccc3c(c2)CCC3)c1	TMEM16A inh 25
O=c1c2ccccc2nc(COc2ccccc2)n1/N=C/c1cn[nH]c1-c1ccccc1	TMEM16A act -6.49
CCCCNC(=O)c1onc(CSc2ccccc2)c1C(=O)O	none
CCN(c1ccc(NC(=O)COC(=O)C2CCN(c3ccc(C(F)(F)F)cn3)CC2)cc1)C(C)C	none (no result: TMEM16A inh, CHT block, CHT PAM)
COc1ccc(OCC(O)CN2CCC(CN3C(=O)c4cccc5cccc(c45)C3=O)CC2)cc1 (configuration not stated)	none
COc1ccc(Cl)c(NC(=O)C/C(C)=N/NC(=O)CCc2ccccc2)c1	none
CC1CC(C)CN(C(=O)c2cccc(S(=O)(=O)NCc3ccccc3)c2)C1 (configuration not stated)	none (no result: TMEM16A inh, CHT block, CHT PAM)
Cc1ccc(OCC(=O)N2CC(C)CC(C)C2)c([N+](=O)[O-])n1 (configuration not stated)	none (no result: TMEM16A inh, CHT block, CHT PAM)
CCOc1ccc(NS(=O)(=O)c2ccc(C(=O)NCC(c3ccco3)N3CCCC3)cc2)cc1 (configuration not stated)	none (no result: TMEM16A inh, CHT block, CHT PAM)
CCc1ccc(-c2cc(-c3n[nH]c(=S)n3CC)c3ccccc3n2)cc1	CHT block -11 (no result: TMEM16A act)
CCCCOC(=O)c1ccc(NC(C)=O)cc1	none
Nc1ccn(Cc2ccccc2)n1	none
CCN(CC)CCNC(=O)c1ccc(NC(=O)c2ccc(S(=O)(=O)N3CCCCCC3)cc2)cc1	none
C#CCOCCOCCOCCNc1nc(N2CCN(C(=O)CCCCCCCCCCNC(=O)[C@H](CCCCN)n3cc(C[C@@H](C)CC)nn3)CC2)nc(N2CCN(C(=O)CCCCCCCCCCNC(=O)[C@@H]([C@H](C)O)n3cc(C)nn3)CC2)n1	TMEM16A act -17.7
C#CCOCCOCCOCCNc1nc(N2CCN(C(=O)CCCCCCCCCCNC(=O)Cn3cc(C[C@@H](C)O)nn3)CC2)nc(N2CCN(C(=O)CCCCCCCCCCNC(=O)[C@@H]([C@H](C)CC)n3cc(CCCCCN)nn3)CC2)n1	TMEM16A inh 25
CC(=O)NS(=O)(=O)c1ccc(NC(=O)c2cccc3ccccc23)cc1	none
CCn1cc(C(=O)O)c(=O)c2cc(F)c(N3CCN(C)CC3)cc21	CHT PAM 6.4
NS(=O)(=O)c1ccc(CCNC(=O)COC(=O)C2CCC2)cc1	TMEM16A act -4.6
O=C(NCCc1ccc(Cl)cc1)c1ccc(CNc2c(N3CCOCC3)c(=O)c2=O)cc1	TMEM16A act -6.64
CCN(c1ccccc1)S(=O)(=O)c1ccc(C(=O)N(CCCN(C)C)c2nc3c(C)cccc3s2)cc1	none
Cc1cc(O)c(C=Nc2ccc(N3CCOCC3)cc2)c(C)c1Cl	none
CCOC(=O)C(C#N)=CN1CCNc2ccccc21	none (no result: TMEM16A inh, CHT block, CHT PAM)
COc1ccc(N2CCOCC2)c(NC(=O)c2ccc(Br)o2)c1	none
O=C1Nc2c(Cl)cc(Cl)cc2C1=O	none (no result: TMEM16A inh, CHT block, CHT PAM)
CC(CCc1ccccc1)NC(=O)COC(=O)c1cc(NS(=O)(=O)c2ccc(Cl)c([N+](=O)[O-])c2)ccc1O (configuration not stated)	TMEM16A inh 100
NS(=O)(=O)c1cccc(NC(=O)c2ccccc2NS(=O)(=O)c2ccc(F)cc2)c1	none
CC(=O)Nc1sc(C)c(C)c1C(=O)OCC(=O)N(CC(C)C)c1c(N)n(Cc2ccccc2)c(=O)[nH]c1=O	TMEM16A act -6.6
CC(C)COc1ccc(CSCCNC(=S)Nc2ccccc2)cc1	TMEM16A inh 100
Cc1cccc2c(C(=O)N3CCN(C(=O)c4ccco4)CC3)cc(-c3cccc(Br)c3)nc12	TMEM16A inh 100
CC(C)(C)c1ccc(C(=O)CC(=O)c2cc(Cl)ccc2O)cc1	TMEM16A inh 25
CCOc1cc(N2CCOCC2)c(OCC)cc1NC(=O)c1cc(S(=O)(=O)N2CCOCC2)ccc1C	none (no result: TMEM16A inh, CHT block, CHT PAM)
CCN1CCN(c2c(Cl)cccc2NC(=O)c2cccs2)CC1	none
NS(=O)(=O)c1ccc(NC(=S)NC(=O)C2CCCCC2)cc1	TMEM16A act -4.73
CCCCCCCCCCCCCCCC[n+]1cccc2ccccc21	TMEM16A inh 100, CHT PAM 8.74
CN(N)c1nc(C(F)(F)F)nc2ccccc12	none
Nc1nc(CN2CCOCC2)cs1	none
C=CCNC(=O)c1cc2c(=O)n3ccccc3nc2s1	none
N#CC(c1ccc(F)cc1)c1ccc(C(=O)c2ccccc2)cc1 (configuration not stated)	TMEM16A inh 100
Cc1ccc(S(=O)(=O)N2[C@@H](c3cccc(Cl)c3)C(C(=O)O)=CC[C@H]2c2ccc(C(C)C)cc2)cc1	TMEM16A inh 100
COc1ccc(C(=O)Nc2cc(C)on2)c(OC)c1	none
Cc1nn(C)c(C(=O)NC(=S)Nc2ccccc2Br)c1Cl	TMEM16A act -6.68
O=C(O)c1ccccc1C(=O)c1ccc(Cl)cc1	none
COc1ccc(N2CC(C(=O)N[C@H](C(=O)NC(C)c3ccccc3)C(C)C)CC2=O)cc1 (some centres not stated)	none
Clc1cccc(CN2CCSCC2)c1Cl	none
Brc1ccccc1-c1nnc(SCc2nc3ccccc3s2)o1	TMEM16A inh 25
N#C/C(N=Nc1ccccc1O)=N\Nc1ccccc1O	TMEM16A inh 100, CHT block -11
C[C@H](NC(=O)c1[nH]cnc1C(=O)Nc1ccc(CNC(=O)OC(C)(C)C)cc1)C(=O)OCc1ccccc1	TMEM16A inh 100
CCn1cc(C(=O)O)c(=O)c2cnc(N3CCNCC3)nc21	CHT PAM 10.6 (no result: TMEM16A act)
CCCC(=O)Nc1ccc(NC(=O)c2ccccn2)cn1	none (no result: TMEM16A act)
CC(C)n1cnc2c(Nc3ccc(F)c(Cl)c3)nc(NCCO)nc21	CHT block -5.4
Cc1cc(C(=O)N/N=C/c2c(C)nn(-c3ccccc3)c2C)n[nH]1	none
O=C(Nc1ccccc1)c1ccc(NCc2cccnc2)c(S(=O)(=O)N2CCOCC2)c1	TMEM16A act -6.8
C=CC[C@H](CC(=O)NCCO)C(=O)NC[C@@H](OC(=O)[C@@H](CC=C)CC(=O)OC(C)(C)C)c1ccccc1	TMEM16A act -18 (no result: TMEM16A inh, CHT block, CHT PAM)
CCOC(=O)N1CCN(C(=O)c2c[nH]c3ccc(S(=O)(=O)N(C)c4cccc(C)c4)cc3c2=O)CC1	TMEM16A act -6.3
COc1ccccc1CNC(=O)[C@H](C)NC(=O)C1CCN(C(=O)[C@@H]2CCCN2C(=O)OC(C)(C)C)CC1	none
Cc1ccc(OCC(=O)Oc2ccc(C(C)C)cc2)cc1	none
